Assay results: PubChem BioAssay (NCI)
This is part of a sample that, as a whole, favours compounds with a hit. Of some 79,000 tested, about 15% had one in any assay. Values without a mark were called inactive. The source made the active and inactive calls. Cut-off read from the data, not from the text of the source: active = growth inhibition above about 70%; inactive = the rest.

Test: NCI Yeast Anticancer Drug Screen. Data for the wt1 strain (AID 149);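 note: 0% = growth of vehicle-treated wt1 cultures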
Details: S. cerevisiae wt1 strain (SPY 50644) growth inhibition; at 33.0 µM; active compounds read high
Method in brief: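 Measured: growth of wt1 yeast under compound versus vehicle treatment, reported as inhibition.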
`O=C1/C(=C/c2ccccc2)CCCC1CN1CCCCC1` (stereo not drawn) showed a growth inhibition of 31%.
Compound `C#CCN(Cc1ccc2nc(N)[nH]c(=O)c2c1)c1ccc(C(=O)NC(CCC(=O)O)C(=O)O)cc1` (stereo not drawn) has a growth inhibition of 17%.
For `CCOC1(c2cccc([N+](=O)[O-])c2)c2ccccc2Oc2ccccc21`, the growth inhibition was 2%.
In the case of `O=C(O)CNC(=S)Nc1ccccc1`, the growth inhibition was 43%.
With `N/C(=N/N=C/c1cc(Br)cc(Br)c1O)NO` the growth inhibition was 90% (active).
With `C[Si](C)(C)/C=C/CCNC(C#N)c1ccccc1` (stereo not drawn) the growth inhibition was 35%.
In the case of `CCCCCCCCCCCCCCCCOP(=O)(O)OCC(N)C(=O)O` (stereo not drawn), the growth inhibition was 98% (active).
Compound `CC1=C(C(=O)NCc2ccccc2)C(c2ccccc2)C(C(=O)NCc2ccccc2)=C(C)N1` has a growth inhibition of 4%.
For `O=[N+]([O-])c1cc(S(=O)(=O)Nc2ccccc2)ccc1Nc1ccccc1`, the growth inhibition was 91% (active).
In the case of `COc1cc2ccnc(-c3c4ccccc4c(N)c4c(OC)c(OC)ccc34)c2cc1OC`, the growth inhibition was -4%.
For `CCOC(=O)C(Br)C(Br)c1ccccc1Cl` (stereo not drawn), the growth inhibition was 99% (active).
In the case of `CCOC(=O)C1=C(C)NC(C)=C(C(=O)OCCNC(=O)c2ccc(N=[N+]=[N-])cc2)C1c1ccccc1C(F)(F)F` (stereo not drawn), the growth inhibition was 2%.
Work on `Cc1cc(C)c(NC(=S)NC(=O)c2ccccc2)cc1C` yielded a growth inhibition of -17%.
With `CNCCCNc1c2ccccc2nc2cccc([N+](=O)[O-])c12` the growth inhibition was 92% (active).
`COc1c(O)c(C=O)c(Br)c(C=O)c1O` showed a growth inhibition of 17%.
With `Cc1c(C)c(C)c(CSC(=N)N)c(C)c1C` the growth inhibition was 8%.
For `O=C(CSC(=S)N1CCCCC1)Nc1nc2c(s1)CCCC2`, the growth inhibition was 3%.
Compound `CNC(=O)OCc1c(COC(=O)NC)c(-c2ccc(Cl)cc2)n2c1CCC2` has a growth inhibition of -47%.
For `CC(=O)OC1CC2C(C)(C)C(=O)C=C[C@]2(C)C2CCC3(C)C(=CCC3[C@H](CO)C[C@H](O)C(=O)C(C)(C)O)[C@]12C` (stereo partly drawn), the growth inhibition was -21%.
In the case of `CCCCCCOC(=O)NCCOC(=O)Nc1ccccc1`, the growth inhibition was 2%.
For `C[C](C)(C)[Ge]([O][Ge]([c]1ccccc1)[c]1ccccc1)([O][Ge]([c]1ccccc1)[c]1ccccc1)[C](C)(C)C`, the growth inhibition was 68%.
With `CCc1c(Cl)c(C)cc(O)c1Cl` the growth inhibition was -33%.
For `Cc1nc(Nc2ccccc2[N+](=O)[O-])sc1C(=O)CC(=O)C(=O)Nc1c(C(C)C)cccc1C(C)C`, the growth inhibition was 5%.
In the case of `O=[N+]([O-])c1cccc2nc3ccccc3c(NCCCn3ccnc3[N+](=O)[O-])c12`, the growth inhibition was 64%.
In the case of `CCCCCCC(O)CNCc1ccnc2ccc(OC)cc12` (stereo not drawn), the growth inhibition was 8%.
In the case of `Cc1c2cccc(Sc3ccccc3)c2c2c3c(cccc13)[S+](c1ccccc1)C2` (stereo not drawn), the growth inhibition was 96% (active).
With `C=C1CCC(O)C/C1=C/C=C1\CCCC2(C)C1CCC2C(C)CCCC(C)C` (stereo not drawn) the growth inhibition was -15%.
In the case of `NC1=NNC2(C(N)=N1)c1ccccc1-c1ccccc12`, the growth inhibition was 12%.
For `COc1cc2cc3c4cc(OC)c(OC)cc4cc[n+]3c(C)c2cc1OC`, the growth inhibition was -37%.
`COC(=O)NC1C(C)OC(OC2C/C=C(/C)C3C=CC4C(OC5CC(OC6CC(O)C(OC7CC(O)C(OC)C(C)O7)C(C)O6)C(O)C(C)O5)C(C)CC(C)C4C3(C)/C(O)=C3\C(=O)OC4(CC(C)C(CO)=CC4/C=C\2C)C3=O)CC1(C)[N+](=O)[O-]` (stereo not drawn) showed a growth inhibition of 22%.
`O=C1CSC(c2cccc(Cl)c2)N1c1ccc(-c2ccc(-n3c(-c4ccccc4)nc4ccccc4c3=O)cc2)cc1` (stereo not drawn) gave a growth inhibition of -4%.
Compound `CCOC(=O)C(C(=O)OCC)=P(c1ccccc1)(c1ccccc1)c1ccccc1` has a growth inhibition of -3%.
With `COc1ccc(N=CN(C)C)c(C)c1` the growth inhibition was 61%.
Compound `Cc1cc(S(=O)(=O)Nc2nnc3cnc4ccccc4n23)c(S)cc1Cl` has a growth inhibition of 11%.
With `O=C(Oc1ccc2c(c1)CN(Cc1ccccc1)CO2)c1ccccc1` the growth inhibition was 13%.
With `CN(C)[C@@H]1C(=O)C(C(N)=O)=C(O)[C@@]2(O)C(=O)C3=C(O)c4c(O)cccc4C[C@H]3C[C@@H]12` the growth inhibition was 95% (active).
In the case of `O=[N+]([O-])c1ccc2c(c1)/C(=N/N=C1c3ccccc3Cc3ccccc31)c1cc([N+](=O)[O-])cc([N+](=O)[O-])c1-2`, the growth inhibition was 99% (active).
Compound `Cc1nc2c(Br)cc(Br)cc2c(=O)n1-c1ccccc1NC1OCC(O)C(O)C1O` (stereo not drawn) has a growth inhibition of 28%.
With `Cc1cc(N(CCOS(C)(=O)=O)CCOS(C)(=O)=O)ccc1C=Nc1ccc(-c2nc(Cc3ccccc3)sc2C)cc1` the growth inhibition was 90% (active).

Same assay, conditions: S. cerevisiae wt1 strain (SPY 50644) growth inhibition; at 100.0 µM; active compounds read high
`O=C1/C(=C/c2ccccc2)CCCC1CN1CCCCC1` (stereo not drawn) showed a growth inhibition of 34%.
For `C#CCN(Cc1ccc2nc(N)[nH]c(=O)c2c1)c1ccc(C(=O)NC(CCC(=O)O)C(=O)O)cc1` (stereo not drawn), the growth inhibition was 43%.
With `CCOC1(c2cccc([N+](=O)[O-])c2)c2ccccc2Oc2ccccc21` the growth inhibition was 3%.
For `O=C(O)CNC(=S)Nc1ccccc1`, the growth inhibition was 91% (active).
In the case of `N/C(=N/N=C/c1cc(Br)cc(Br)c1O)NO`, the growth inhibition was 98% (active).
With `C[Si](C)(C)/C=C/CCNC(C#N)c1ccccc1` (stereo not drawn) the growth inhibition was 95% (active).
In the case of `CCCCCCCCCCCCCCCCOP(=O)(O)OCC(N)C(=O)O` (stereo not drawn), the growth inhibition was 97% (active).
In the case of `CC1=C(C(=O)NCc2ccccc2)C(c2ccccc2)C(C(=O)NCc2ccccc2)=C(C)N1`, the growth inhibition was 89% (active).
For `O=[N+]([O-])c1cc(S(=O)(=O)Nc2ccccc2)ccc1Nc1ccccc1`, the growth inhibition was 81% (active).
In the case of `COc1cc2ccnc(-c3c4ccccc4c(N)c4c(OC)c(OC)ccc34)c2cc1OC`, the growth inhibition was 30%.
With `CCOC(=O)C(Br)C(Br)c1ccccc1Cl` (stereo not drawn) the growth inhibition was 99% (active).
With `CCOC(=O)C1=C(C)NC(C)=C(C(=O)OCCNC(=O)c2ccc(N=[N+]=[N-])cc2)C1c1ccccc1C(F)(F)F` (stereo not drawn) the growth inhibition was 21%.
In the case of `Cc1cc(C)c(NC(=S)NC(=O)c2ccccc2)cc1C`, the growth inhibition was -14%.
For `CNCCCNc1c2ccccc2nc2cccc([N+](=O)[O-])c12`, the growth inhibition was 97% (active).
With `COc1c(O)c(C=O)c(Br)c(C=O)c1O` the growth inhibition was 68%.
For `Cc1c(C)c(C)c(CSC(=N)N)c(C)c1C`, the growth inhibition was 98% (active).
With `O=C(CSC(=S)N1CCCCC1)Nc1nc2c(s1)CCCC2` the growth inhibition was 79% (active).
With `CNC(=O)OCc1c(COC(=O)NC)c(-c2ccc(Cl)cc2)n2c1CCC2` the growth inhibition was 84% (active).
For `CC(=O)OC1CC2C(C)(C)C(=O)C=C[C@]2(C)C2CCC3(C)C(=CCC3[C@H](CO)C[C@H](O)C(=O)C(C)(C)O)[C@]12C` (stereo partly drawn), the growth inhibition was 75% (active).
With `CCCCCCOC(=O)NCCOC(=O)Nc1ccccc1` the growth inhibition was 1%.
For `C[C](C)(C)[Ge]([O][Ge]([c]1ccccc1)[c]1ccccc1)([O][Ge]([c]1ccccc1)[c]1ccccc1)[C](C)(C)C`, the growth inhibition was 75% (active).
With `CCc1c(Cl)c(C)cc(O)c1Cl` the growth inhibition was 72% (active).
`Cc1nc(Nc2ccccc2[N+](=O)[O-])sc1C(=O)CC(=O)C(=O)Nc1c(C(C)C)cccc1C(C)C` gave a growth inhibition of 4%.
For `O=[N+]([O-])c1cccc2nc3ccccc3c(NCCCn3ccnc3[N+](=O)[O-])c12`, the growth inhibition was 86% (active).
In the case of `CCCCCCC(O)CNCc1ccnc2ccc(OC)cc12` (stereo not drawn), the growth inhibition was 18%.
In the case of `Cc1c2cccc(Sc3ccccc3)c2c2c3c(cccc13)[S+](c1ccccc1)C2` (stereo not drawn), the growth inhibition was 88% (active).
With `C=C1CCC(O)C/C1=C/C=C1\CCCC2(C)C1CCC2C(C)CCCC(C)C` (stereo not drawn) the growth inhibition was 4%.
In the case of `NC1=NNC2(C(N)=N1)c1ccccc1-c1ccccc12`, the growth inhibition was 97% (active).
Compound `COc1cc2cc3c4cc(OC)c(OC)cc4cc[n+]3c(C)c2cc1OC` has a growth inhibition of -31%.
With `COC(=O)NC1C(C)OC(OC2C/C=C(/C)C3C=CC4C(OC5CC(OC6CC(O)C(OC7CC(O)C(OC)C(C)O7)C(C)O6)C(O)C(C)O5)C(C)CC(C)C4C3(C)/C(O)=C3\C(=O)OC4(CC(C)C(CO)=CC4/C=C\2C)C3=O)CC1(C)[N+](=O)[O-]` (stereo not drawn) the growth inhibition was 10%.
Compound `O=C1CSC(c2cccc(Cl)c2)N1c1ccc(-c2ccc(-n3c(-c4ccccc4)nc4ccccc4c3=O)cc2)cc1` (stereo not drawn) has a growth inhibition of -3%.
In the case of `CCOC(=O)C(C(=O)OCC)=P(c1ccccc1)(c1ccccc1)c1ccccc1`, the growth inhibition was 93% (active).
In the case of `COc1ccc(N=CN(C)C)c(C)c1`, the growth inhibition was 95% (active).
For `Cc1cc(S(=O)(=O)Nc2nnc3cnc4ccccc4n23)c(S)cc1Cl`, the growth inhibition was 28%.
Work on `O=C(Oc1ccc2c(c1)CN(Cc1ccccc1)CO2)c1ccccc1` yielded a growth inhibition of 10%.
With `CN(C)[C@@H]1C(=O)C(C(N)=O)=C(O)[C@@]2(O)C(=O)C3=C(O)c4c(O)cccc4C[C@H]3C[C@@H]12` the growth inhibition was 99% (active).
For `O=[N+]([O-])c1ccc2c(c1)/C(=N/N=C1c3ccccc3Cc3ccccc31)c1cc([N+](=O)[O-])cc([N+](=O)[O-])c1-2`, the growth inhibition was 97% (active).
For `Cc1nc2c(Br)cc(Br)cc2c(=O)n1-c1ccccc1NC1OCC(O)C(O)C1O` (stereo not drawn), the growth inhibition was 93% (active).
In the case of `Cc1cc(N(CCOS(C)(=O)=O)CCOS(C)(=O)=O)ccc1C=Nc1ccc(-c2nc(Cc3ccccc3)sc2C)cc1`, the growth inhibition was 98% (active).
